# Most compounds without a hit are left out; they make up all but 4.1% or so of the library.
# hcDAF12 agonist – activates DAF-12 receptor from parasite H. contortus. HEK293 hcDAF-12 lit1-tk-luc reporter, luminescence; 0% DMSO, 100% Δ7-dafachronic acid. activation, % at 6.8 µM. actives 1.4% (n = 370,000). AID 652067;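 active = activation above the mean of all tested compounds plus 3 SD, cut at about 5.5% in these data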;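 note: 100% = response to 3 µM Δ7-dafachronic acid high control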
# DAX1 inh-1 – inhibits human nuclear receptor DAX1 | P51843 | HEK293 Gal4-DAX1 luciferase reporter, luminescence | inhibition, % at 6.75 µM | AID 504766 | actives 0.99% (n = 340,000);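 active = inhibition above the mean over all tested compounds plus 3 SD, cut at about 4.2% in these data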;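 note: 0% = DAX1-transfected cells with DMSO and 100% = empty-vector control cells with DMSO; inhibition shows as a rise in luminescence from relieved DAX1 repression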
# DAX1 inh-2 – blocks DAX1 repression of SF-1 activated StAR promoter. actives 1.1% (n = 370,000). AID 652010. HEK293T StAR-luciferase reporter, SF-1/DAX-1 repression relief. inhibition, % at 6.8 µM;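 active = inhibition above the mean over all tested compounds plus 3 SD, cut at about 3.6% in these data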;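 note: 0% = DAX-1 cells with DMSO and 100% = cells lacking DAX-1 with DMSO; higher inhibition means more luminescence from relief of DAX-1 repression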
# hgDAF12 agonist – hgDAF-12 agonism, primary luciferase screen; HEK293 GAL4-hgDAF12 UAS-luciferase reporter, agonist luminescence; normalized to butyrate control; activation, % at 6.8 µM; AID 687014; actives 1.8% (n = 370,000);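 active = activation above a cutoff set at the mean of all screened compounds plus 3 SD, cut at about 10% in these data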;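 note: 0% = DMSO wells and 100% = sodium butyrate wells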
# ssDAF12 agonist – activates DAF-12 receptor from parasite S. stercoralis. HEK293 ssDAF-12/GRIP1 lit1-tk-luc reporter, luminescence; % of 3 µM dafachronic acid response. activation, % at 6.8 µM. actives 1% (n = 370,000). AID 652126;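 active = activation above the mean over all tested compounds plus 3 SD, cut at about 0.9% in these data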;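 note: 0% = DMSO-only wells and 100% = 3 µM delta7-dafachronic acid wells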
# DAX1 conf – NR0B1 (human) inhibition, confirmation; shares compounds with DAX1 inh-2; HEK293T StAR-promoter luciferase reporter, SF-1/DAX-1 repression; inhibition, % at 6.8 µM; actives 87% (n = 2,400); AID 652134;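 active = inhibition above the average of every tested compound plus 3 SD, cut at about 3.8% in these data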;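 note: 0% = DAX-1 cells with DMSO and 100% = no DAX-1 control cells with DMSO; active compounds raise luminescence by relieving repression of the StAR reporter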
# Target sequence (P51843 whole entry, looked up): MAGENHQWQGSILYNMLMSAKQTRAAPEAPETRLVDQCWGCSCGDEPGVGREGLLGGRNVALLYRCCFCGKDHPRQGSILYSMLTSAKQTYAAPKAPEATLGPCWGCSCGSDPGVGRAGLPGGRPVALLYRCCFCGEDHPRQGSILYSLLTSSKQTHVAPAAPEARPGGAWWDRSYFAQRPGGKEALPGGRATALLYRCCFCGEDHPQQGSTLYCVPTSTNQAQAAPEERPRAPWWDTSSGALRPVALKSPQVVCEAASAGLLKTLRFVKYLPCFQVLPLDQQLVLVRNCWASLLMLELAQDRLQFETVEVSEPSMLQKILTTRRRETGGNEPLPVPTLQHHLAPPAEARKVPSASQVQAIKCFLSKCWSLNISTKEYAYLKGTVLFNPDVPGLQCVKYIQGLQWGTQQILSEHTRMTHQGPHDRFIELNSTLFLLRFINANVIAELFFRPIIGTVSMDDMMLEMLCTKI
# SF1 AF2mut Luc – nonselective inhibitor or artifact in SF-1 mutant DAX1 counter-screen | shares compounds with DAX1 inh-2 | HEK293 StAR-luciferase, SF-1 AF2 mutant, luminescence | inhibition, % at 6.8 µM | actives 78% (n = 2,400);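 active = inhibition above the mean of all tested compounds plus 3 SD, cut at about 3% in these data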;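 note: 0% = DAX-1 transfected cells with DMSO and 100% = cells without DAX-1 with DMSO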
# LXR ag – counter-screen for hcDAF-12 agonists: agonists of human LXR-beta. activation, % at 6.8 µM. HEK293 Gal4-LXR tk-luc reporter, luminescence, 24 h; normalized: DMSO 0%, positive control 100%. shares compounds with hcDAF12 agonist. 3,400 tested, under 10 active. AID 743027;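 active = mean percent activation of the reporter above a cutoff set as the average over tested compounds plus their standard deviation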
# hcDAF12 conf – confirmation of H. contortus DAF-12 agonists; shares compounds with hcDAF12 agonist; HEK293 hcDAF-12 lit1-tk-luc reporter, luminescence; % of Δ7-dafachronic acid response; activation, % at 6.8 µM; actives 61% (n = 3,400);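 active = mean activation across triplicate tests above the threshold derived from the earlier primary screen, cut at about 5.5% in these data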;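 note: 0% = DMSO only wells and 100% = 3 µM Δ7-dafachronic acid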
# hgDAF12 conf – confirmation of H. glycines DAF-12 agonists; activation, % at 6.8 µM; shares compounds with hgDAF12 agonist; HEK293 GAL4-hgDAF12 luciferase reporter, agonist mode; percent of butyrate response; actives 80% (n = 3,300);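 active = mean activation over triplicate wells above the hit cutoff derived from the earlier primary screen, cut at about 11% in these data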;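 note: 0% = DMSO low control and 100% = 2 mM sodium butyrate high control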
# LXR ag 2 – activates human LXR-beta, counter-screen for DAF-12 agonists | 3,300 tested, under 10 active | HEK293 Gal4-LXR luciferase reporter, 24 h | AID 743051 | activation, % at 6.8 µM | shares compounds with hgDAF12 agonist;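 active = mean activation of the triplicate above a set limit carried over from the primary screen, none filed active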
# * marks the source's active call; other numbers are inactive results; . = not tested or not shown.
SMILES,hcDAF12 agonist,DAX1 inh-1,DAX1 inh-2,hgDAF12 agonist,ssDAF12 agonist,DAX1 conf,SF1 AF2mut Luc,LXR ag,hcDAF12 conf,hgDAF12 conf,LXR ag 2
COc1ccc(-c2cn3cc(C(F)(F)F)cc(Cl)c3n2)cc1,12*,3,5.1*,23*,2.6*,8.7*,6.9*,1,15*,21*,1
Cc1ccc(NC(=O)c2ccccn2)c(Br)c1,9.9*,6.4*,8.5*,19*,3.1*,15*,12*,1,7.9*,18*,1
CC(NC(=O)c1cc(COc2ccccc2)on1)c1nccs1 (centres undefined),7.9*,2,7.3*,20*,0,8.3*,5.2*,1,6.0*,19*,1
C[C@H](CO)N1C[C@H](C)[C@H](CN(C)C(=O)Nc2cccc(F)c2)OCc2cnnn2CCCC1=O,0,.,0,-4,0,.,.,.,.,.,.
CC(=NNC(=O)c1cccs1)c1ccc2c(c1)OCCO2,5,4,7.2*,17*,1,7.8*,2.9*,.,.,13*,1
COc1ccccc1CCC[C@H](CCS(=O)(=O)C(C)C)CC1CCCCC1,-2,.,-1,5,-1,.,.,.,.,.,.
Cc1ccc2nc(-c3ccc(NC(=O)CSc4nc(N)cc(=O)[nH]4)cc3)sc2c1,3,4.5*,4.8*,25*,0,7.3*,4.0*,.,.,18*,1
C=CS(=O)(=O)N(Cc1ccc(C)cc1)[C@@H](CO)C(=O)OC,-3,.,-3,1,-1,.,.,.,.,.,.
CN(CCC#N)c1ccc(/C=C(\C#N)c2ccccn2)cc1,17*,-3,5.7*,23*,2.1*,12*,3,1,5,15*,1
O=C(c1cc(-c2ccc(F)cc2)nc2ccccc12)N1CCC1,-1,-1,0,1,-1,.,.,.,.,.,.
O=C1C(=Cc2ccccc2Cl)CCc2ccccc21,10*,.,6.5*,23*,1,6.7*,3,2,5.9*,16*,1
CN(C)c1ccc(NC(=O)NC2CCCCN(Cc3cccc(Cl)c3)C2=O)cc1 (centres undefined),-1,.,-1,1,-2,.,.,.,.,.,.
Cc1cnc(CN2CCc3c([nH]c4ccccc34)C2CC(C)C)[nH]1 (centres undefined),3,0,-1,-2,0,.,.,.,.,.,.
COc1ccc(CCc2ccc3ccccc3n2)cc1,3,2,5.7*,14*,0,13*,6.8*,.,.,12*,1
O=C1/C(=C/c2ccc(O)c(O)c2)Oc2cc(O)ccc21,1,1,3,7,-1,.,.,.,.,.,.
CN1CC=C(c2ccc(C(F)(F)F)cc2)N(c2ccccc2)C1=O,3,.,0,0,-1,.,.,.,.,.,.
C[C@H](O)[C@@H]1CN2CCc3c([nH]c4cccc(-c5ccccc5)c34)[C@@H]2C[C@@H]1N(C)CC1CCCCC1,2,.,1,-1,-2,.,.,.,.,.,.
C/C=C/c1ccc([C@@H]2[C@H](CO)N(S(C)(=O)=O)[C@H]2CN(C)C(=O)CC)cc1,-2,.,0,6,-1,.,.,.,.,.,.
O=C(OCc1nnc(-c2ccccc2)o1)c1ccccc1,1,0,0,3,-2,.,.,.,.,.,.
COc1ccc(CN=C2Nc3ccccc3CS2)cc1,5,0,4.7*,14*,1.2*,11*,7.2*,.,.,17*,1
COC(=O)[C@]12C[C@H](CC(=O)NCC34CC5CC(CC(C5)C3)C4)C(=O)N(Cc3ccccc3)C1=C[C@H](C(C)C)O[C@@H]2C1CC1,-3,.,-1,0,-1,.,.,.,.,.,.
